Bioassay records: PubChem, Sanford-Burnham Center for Chemical Genomics
Hits are enriched below; roughly 31% of the tested compounds scored in any of these assays.
PLAP act = activators of human placental alkaline phosphatase; P05187; purified PLAP enzyme, luminescent substrate read-out; stronger effect = higher value; activation fold at 20 µM; hit rate 1.2% among 96,000; in the data active = activation fold above about 2
Target sequence (P05187 whole entry, looked up): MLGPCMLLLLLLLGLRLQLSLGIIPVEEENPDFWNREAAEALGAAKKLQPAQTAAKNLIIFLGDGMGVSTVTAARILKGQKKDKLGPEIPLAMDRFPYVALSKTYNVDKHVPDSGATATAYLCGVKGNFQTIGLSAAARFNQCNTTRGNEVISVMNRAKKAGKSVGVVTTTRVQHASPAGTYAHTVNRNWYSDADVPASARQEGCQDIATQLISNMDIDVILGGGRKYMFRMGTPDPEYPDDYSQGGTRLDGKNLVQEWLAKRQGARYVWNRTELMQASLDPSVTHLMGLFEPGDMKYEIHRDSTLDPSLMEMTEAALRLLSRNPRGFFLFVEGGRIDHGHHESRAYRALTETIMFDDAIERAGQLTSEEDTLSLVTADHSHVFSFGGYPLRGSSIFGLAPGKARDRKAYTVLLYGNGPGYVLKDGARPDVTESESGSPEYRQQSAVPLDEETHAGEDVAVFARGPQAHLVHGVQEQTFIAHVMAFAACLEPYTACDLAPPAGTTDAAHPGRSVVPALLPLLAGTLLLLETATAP
CYP2C9 act = increases human cytochrome P450 2C9 activity; P11712; recombinant CYP2C9, luciferin-H conversion, luminescence; stronger effect = higher value; factor 1 = untreated enzyme, 0 = blocked; AID 1024; activation factor at 5 µM; hit rate 1.4% among 96,000;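 active = activation factor of 2 or more for CYP2C9 at a 5 µM dose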;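 note: 0 = sulfaphenazole-blocked wells and 1 = vehicle-only wells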
CYP2C19 act = increases human CYP2C19 enzyme activity; activation factor at 5 µM; 96,000 tested, under 10 active; AID 1025; P33261; recombinant CYP2C19, luciferin-H EGE luminescence; stronger effect = higher value; 0 = fully inhibited enzyme, 1 = untreated enzyme;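 active = activation factor of at least 2 at 5 µM in the primary screen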;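 note: 0 = wells with 2.5 mM tranylcypromine and 1 = vehicle-only wells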
CYP2C9 inhib = inhibitors of human CYP2C9 | inhibition, % at 5 µM | CYP2C9 Supersomes, luciferin-H conversion, luminescence | hit rate 20% among 96,000 | AID 777;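 active = blocking of liver enzyme CYP2C9 beyond about 50% at 5 µM, limit read from the data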
CYP2C19 inh = inhibitors of human CYP2C19. P33261. CYP2C19 Supersomes, luciferin-H EGE luminescence, 30 min. inhibition, % at 5 µM. hit rate 21% among 96,000;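 active = CYP2C19 inhibition above a set limit at 5 µM in the primary screen, cut at about 50% in these data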;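 note: plate controls were negative control wells for no effect and 2.5 mM tranylcypromine positive control for full effect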
The depositor's hits bear a star; ! = not active in a repeat.

SMILES	PLAP act	CYP2C9 act	CYP2C19 act	CYP2C9 inhib	CYP2C19 inh
CC(NC(N)=O)C(=O)OCc1ccc(Cl)cc1Cl (stereo not drawn)	1	1.4	0.6	-41	43
CCOC(=O)C1CCN(CC(=O)Nc2c(C(=O)OC)[nH]c3ccccc23)CC1	1.4	1.5	0.3	-47	73*
CCOC(=O)c1ccc(NC(=O)NS(=O)(=O)c2ccc(C)cc2)cc1	0.9	0.9	0.9	12	12
c1ccc2[nH]c(-c3ccnc4ccccc34)nc2c1	1.2	0.5	0.7	54*!	29
CCC1SC(N)=NC1=O (stereo not drawn)	1	1.3	1.2	-27	-16
COc1ccccc1CNc1ncnc2c1nnn2Cc1ccccc1	0.9	0.6	0.5	42	55*
COc1ccccc1N1CCN(C(=O)c2c(C)cc(=O)oc2C)CC1	1.1	1.1	0.8	-5	15
Cc1nnc(NC(=O)COc2ccccc2)s1	0.8	0.8	0.9	22	13
Clc1ccc(C2=CSC3=NCCN23)cc1Cl	0.7	0.7	0.3	26	71*
CCCS(=O)(=O)n1nc(-c2ccccc2)cc1N	0.8	0.3	0.1	67*	93*
CC1(C)CC2CC(C)(CN2C(=O)COc2cccc3ccccc23)C1 (stereo not drawn)	0.8	1.6	1	-57	2
O=c1c2c3c(sc2n(CCN2CCCCC2)c(=O)n1Cc1ccco1)CCCCC3	1.9	0.4	0.5	61*	45
Cc1cc(=O)[nH]c(Cc2ccc(OC(C)C)cc2)n1	1	1	0.8	-2	22
CCc1nnc(NC(=O)CSc2nnc(-c3ccoc3C)n2-c2cccc(C)c2)s1	1.4	0.5	0.6	54*	37
COc1cccc(-c2nnc(SCC(=O)Nc3ccc(S(N)(=O)=O)cc3)n2C)c1	1.4	0.6	1	38	3
COc1ccc(OC)c(C(c2nnnn2CCC(C)C)N2CCN(C(=O)c3ccco3)CC2)c1 (stereo not drawn)	1.7	0.3	0.3	74*	67*
Cc1ccc(S(=O)(=O)NC2=NCN(Cc3ccccc3)CN2)cc1	1.1	1.1	0.8	-10	21
CCCC1(CCC)NC(=O)N(CC(=O)N2CCN(C(=O)c3ccco3)CC2)C1=O	0.9	0.8	1.1	20	-12
O=C(c1ccco1)N1CCN=C1SCc1c(F)cccc1Cl	0.9	1.3	0.8	-34	18
CSc1nc2nc(-c3ccccc3)cc(C(F)(F)F)n2n1	1	0.7	0.9	31	15
Cc1cc(Cl)ccc1NC(=O)CSc1nnc(-c2ccncc2)n1Cc1ccco1	1.8	0.1	0.1	90*	86*
c1ccc(-c2ccc(C3=Nn4c(Cn5nnc6ccccc65)nnc4SC3)cc2)cc1	0.9	0.8	1	16	-3
CCN1C(=O)c2cccc3c(S(=O)(=O)Nc4nc(C)cs4)ccc1c23	1.3	0.1	0.8	93*	23
C=CCN(CC(=O)Nc1c(C)cccc1CC)C(=O)SCCC	1	0.9	0.4	12	65*
Cc1nn(-c2ccccc2)c2c1C(c1ccco1)C(C#N)=C(N)O2 (stereo not drawn)	1.3	0.2	0.7	79*	27
SMILES	PLAP act	CYP2C9 act	CYP2C19 act	CYP2C9 inhib	CYP2C19 inh
CCN1C(=O)c2cccc3c(S(=O)(=O)Nc4ccccn4)ccc1c23	1.2	0.4	0.8	65*	20
COc1ccc(CNC(=O)CSc2ncnc3nc[nH]c23)cc1	0.8	0.8	0.4	17	61*
CSc1nc2c(c(C(F)(F)F)n1)CC(C)CC2 (stereo not drawn)	1	1.1	1	-6	-1
COCCNC(=O)C(C)N(c1ccc(Oc2ccccc2)cc1)S(C)(=O)=O (stereo not drawn)	1.3	1	0.5	1	53*
O=S(=O)(Nc1ccncc1Cl)c1ccccc1	1	0.3	1.1	70*	-9
Cc1ccc(OCC(=O)N/N=C/c2cn[nH]c2-c2ccc(Cl)c(Cl)c2)cc1	1	0.5	0.9	52*	14
O=C(Nc1cccc(Cl)c1)NC1(C(=O)NCc2cccs2)CCCCC1	1.1	0.6	1	42	-3
COc1cc(OC)cc(C(=O)NCc2n[nH]c(=S)n2-c2ccccc2)c1	1	0.8	0.4	17	64*
O=C(CSCC(=O)Nc1ccc2ccccc2c1)NCc1ccccc1	1.1	1	0.8	-2	19
CC(C)CNC(=O)CSc1ccc(Cl)cc1	1	0.7	0.6	32	40
Cc1cc(C(=O)N2CCN(c3ccccc3)CC2)c(C)o1	1.1	1	0.6	-5	38
CC1=C(C(N)=O)C(c2cccc(OCc3ccccc3)c2)n2nnnc2N1 (stereo not drawn)	0.9	0.8	0.7	20	27
CC1=CC(C)(C)Nc2ccc(OC(=O)CN3C(=O)CCC3=O)cc21	1.2	1.1	1.1	-11	-6
CCOc1ccc(-c2cc(CCCC(=O)NCc3ccc(C)cc3)no2)cc1	0.8	0.5	0.6	53*	36
O=[N+]([O-])c1ccccc1S(=O)(=O)NCCC1=CCCCC1	0.8	0.9	0.7	7	28
CC(C)(C)c1ccc(S(=O)(=O)N2CC(=O)Nc3ccccc32)cc1	0.8	0.9	0.2	10	82*
O=c1c2c3c(sc2nc2n1CCCC2)CCCCC3	1.1	0.4	0.8	62*	24
O=C(Oc1ccc2cccc(OC(=O)N3CCOCC3)c2c1)N1CCOCC1	1	0.9	1	13	1
Cc1ccccc1Nc1nc(CSc2nnc(-c3ccoc3C)n2C)cs1	1.5	0.1	0.1	88*	86*
CC(C)CNS(=O)(=O)c1ccc(CCC(=O)NCc2cccnc2)cc1	0.9	0.7	1	32	0
CCOC(=O)Nc1cc(C)ccc1OC	1.2	1.3	1	-30	-4
O=C1CCc2cc(S(=O)(=O)N3CCCC3C(=O)N3CCN(c4ccccc4)CC3)ccc2N1 (stereo not drawn)	1.1	0.4	1.1	59*	-7
Cc1nn(Cc2ccc([N+](=O)[O-])cc2)c(=O)n1-c1ccc(F)cc1	0.9	0.1	0.5	86*	46
CSc1cccc(NC(=O)c2ccco2)c1	0.8	1.2	0.4	-16	58*
O=C1CCN(Cc2nnnn2CC2CCCO2)c2ccccc2N1 (stereo not drawn)	1	1.1	1.1	-9	-10
Cc1ccc(-c2csc(=S)n2CC(=O)OCC(=O)NCc2ccc(F)cc2)cc1	1.6	0.1	0.2	87*	80*
Cc1[nH]nc2nc3c(c(OC(=O)c4ccccc4)c12)c(=O)n(C)c(=O)n3C	1.1	0.7	1.2	34	-16
CN(CC(=O)NC1CCCCCC1)S(=O)(=O)c1ccccc1	1	0.8	0.6	21	45
